RGS4-Gao reg: human RGS4-Galphao interaction regulation; binding response (% of control), % at 10 µM; P09471; hit rate 0.33% among 220,000; Multiplexed bead flow cytometry, RGS4-Galphao binding; actives lie on both sides; in the data active = binding response below about 49% or above about 150%; inactive = in between;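 also: fluorescent Galphao activated with aluminum fluoride binding bead-coupled RGS4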
RGS8-Gao: modulates binding of RGS8 to human Galphao; response (percent of control binding), % at 10 µM; multiplexed bead flow cytometry; actives lie on both sides; P09471; hit rate 0.34% among 220,000; in the data active = response below about 60% or above about 140%; inactive = in between;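 also: Galphao activated as the GDP aluminium fluoride complex binding bead-coupled RGS8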
RGS16-Gao HTS: modulates binding between human RGS16 and Galphao | O15492+P09471 | bead-based flow cytometry RGS16-Galphao binding, fluorescence; actives lie on both sides | binding response (% of control), % at 10 µM | hit rate 0.38% among 220,000;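 also: Galphao activated by GDP with aluminum fluoride before binding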
Avidin fluor: compound fluoresces at 488/530 nm on avidin beads; compound fluorescence 488/530 nm, flow cytometry; stronger effect = higher value; fluorescence (KMESF) at 10 µM; hit rate 0.38% among 220,000; AID 1775; in the data active = fluorescence above about 47
GSH bead fluor: GSH bead compound fluorescence profile; AID 1776; fluorescence (KMESF) at 10 µM; hit rate 0.25% among 190,000; GSH beads flow cytometry, compound fluorescence 488/530 nm; stronger effect = higher value; in the data active = fluorescence above about 89;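 also: glutathione beads carrying GST-tagged Bcl family fusion proteins plus one bare bead set; values are compound well signal with DMSO vehicle wells as background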
RGS7-Gao: regulators of human RGS7-Galphao interaction | P09471 | Multiplexed bead flow cytometry, RGS7-Galphao binding; actives lie on both sides | hit rate 0.35% among 220,000 | binding response (% of control), % at 10 µM | AID 1439; in the data active = binding response below about 49% or above about 150%; inconclusive = no clear call, values can overlap the other calls; inactive = in between;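 also: fluorescent Galphao held in activated GDP-AlF4 state binding bead-coupled RGS7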
RGS4-Gao HTS: modulates binding between human RGS4 and Galphao; shares compounds with RGS16-Gao HTS; multiplexed bead flow cytometry, RGS–Galpha-o binding; RGS4–Galpha-o binding response, % at 10 µM; hit rate 99% among 1,600; AID 1504;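 also: fluorescently labeled Galpha-o bound to GDP with aluminium fluoride binding biotinylated RGS beads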
Target sequence (P09471 whole entry, looked up): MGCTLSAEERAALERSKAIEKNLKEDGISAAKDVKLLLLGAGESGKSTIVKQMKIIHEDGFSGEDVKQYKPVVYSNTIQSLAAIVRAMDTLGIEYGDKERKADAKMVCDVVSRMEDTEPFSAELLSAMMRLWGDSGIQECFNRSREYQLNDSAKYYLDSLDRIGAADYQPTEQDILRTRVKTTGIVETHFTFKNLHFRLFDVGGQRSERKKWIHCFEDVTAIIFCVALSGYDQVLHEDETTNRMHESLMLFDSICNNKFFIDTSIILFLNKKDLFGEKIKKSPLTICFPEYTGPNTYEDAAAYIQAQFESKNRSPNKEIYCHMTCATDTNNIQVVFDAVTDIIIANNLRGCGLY
Target sequence (P49798 whole entry, looked up): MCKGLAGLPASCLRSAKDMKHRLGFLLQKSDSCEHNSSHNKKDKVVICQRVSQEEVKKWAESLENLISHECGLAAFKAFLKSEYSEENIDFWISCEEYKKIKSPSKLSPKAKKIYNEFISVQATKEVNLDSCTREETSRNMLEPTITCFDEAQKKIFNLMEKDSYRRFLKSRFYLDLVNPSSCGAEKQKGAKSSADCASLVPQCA
Avidin counter: biotin-avidin bead binding disruption counter-screen | shares compounds with RGS16-Gao HTS | streptavidin beads, fluorescein-biotin binding, flow cytometry | inhibition, % at 10 µM | 1,700 tested, under 10 active;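 active = inhibition above 50%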;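 also: median green fluorescence of gated singlet beads compared with DMSO control wells; 0% = DMSO wells and 100% = complete loss of bead fluorescence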
RGS8-Gao confirm: confirmation of regulators of human RGS8-Galphao interaction; shares compounds with RGS16-Gao HTS; bead-based flow cytometry RGS8-Galphao binding, fluorescence; actives lie on both sides; binding response (% of control), % at 10 µM; hit rate 3% among 1,700; in the data active = binding response below about 72% or above about 130%; inactive = in between;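 also: Galphao activated as GDP AlF4 complex before binding bead RGS8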
RGS7-Gao single: confirmation of regulators of human RGS7-Galphao interaction. AID 1837. shares compounds with RGS16-Gao HTS. response (percent of control binding), % at 10 µM. hit rate 7.8% among 1,700. bead-based flow cytometry RGS7-Galphao binding; actives lie on both sides; in the data active = response below about 75% or above about 130%; inactive = in between;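 also: fluorescent Galphao activated with GDP and aluminum fluoride binding bead-coupled RGS7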
RGS16-Gao conf: RGS16-Galphao interaction regulation, single point confirmation | hit rate 4% among 1,700 | response (% of control binding), % at 10 µM | bead-based flow cytometry, RGS16-Galphao binding; actives lie on both sides | shares compounds with RGS16-Gao HTS | AID 1838; in the data active = response below about 74% or above about 130%; inactive = in between;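 also: Galphao activated as the GDP aluminium fluoride complex binding bead-coupled RGS16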
RGS4-Gao single: confirmation of regulators of human RGS4-Galphao interaction | shares compounds with RGS16-Gao HTS | RGS4-Galphao binding, multiplexed bead flow cytometry; actives lie on both sides | binding response (% of control), % at 10 µM | hit rate 4% among 1,700 | AID 1840; in the data active = binding response below about 74% or above about 130%; inactive = in between
RGS19-Gao conf: confirmation of regulators of human RGS19-Galphao interaction; shares compounds with RGS16-Gao HTS; bead-based flow cytometry RGS19-Galphao binding; actives lie on both sides; response (percent of control binding), % at 10 µM; hit rate 5% among 1,700; AID 1841; in the data active = response below about 50% or above about 160%; inactive = in between;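 also: 100% = no compound control and 0% = blank background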
Active calls of the source: *; ? = inconclusive; . = no result shown; [ ] = another dose, or the depositor's remark. Compounds with a hit are over-represented: about 1.2% of the library has one in this group of screens. Unless noted, no rule for the calls is given here.

SMILES	RGS4-Gao reg	RGS8-Gao	RGS16-Gao HTS	Avidin fluor	GSH bead fluor	RGS7-Gao	RGS4-Gao HTS	Avidin counter	RGS8-Gao confirm	RGS7-Gao single	RGS16-Gao conf	RGS4-Gao single	RGS19-Gao conf
Cc1cc(C(=O)N2CCN(CCc3ccccc3)CC2)no1	226.7*[activator]	172.3*[activator]	303.4*[activator]	.	30	223.8*[activator]	.	0.6	92.7	58.0*	70.2*	73.3*	39.4*
Cc1ccccc1N=C(NOCc1ccc(Cl)cc1Cl)c1nonc1N	.	.	.	.	37	.	.	2.2	96.2	95.0	93.9	96.3	103.1
Cc1ccc(NC(=O)NC(=O)N(C(C)C)S(=O)(=O)c2ccc(C)cc2)cc1	101.4	105.7	106.9	31	8	101.7	.	.	.	.	.	.	.
CCOC(=O)/C(=N\Nc1cc(Cl)ccc1Cl)N1CCOCC1	95.4	98.7	98.7	10	13	93.3	.	.	.	.	.	.	.
COCCN(CCOC)S(=O)(=O)c1ccc(C(=O)Nc2ccc([N+](=O)[O-])cc2OC)cc1	103	107	112	11	12	?	.	.	.	.	.	.	.
CCc1ccc(NC(=O)Nc2cccs2)cc1	-31.7*	5.8*	-19.6*	-3	10	-10.8*	.	0.6	105.0	97.8	105.6	102.8	96.3
Cc1ccc(NC(=O)C2CC(=O)N(Cc3ccccc3)C2)cc1S(=O)(=O)N1CCCCCC1 (stereo not drawn)	100.5	103.6	99.4	21	14	100.4	.	.	.	.	.	.	.
O=C1NC2(CCSC2)C(=O)N1CC(=O)N(Cc1ccccc1)C1CCS(=O)(=O)C1 (stereo not drawn)	100.9	103.2	107.4	12	.	?	.	.	.	.	.	.	.
COc1ccc(-c2csc(NC(=O)c3ccc(OCC(=O)N4CCOCC4)c(OC)c3)n2)cc1OC	97.0	80.9	18.4*	8	6	92.7	97.0*	1.1	100.1	99.8	101.6	102.0	96.2
OC1CCN(c2ncnc3c2nnn3Cc2c(F)cccc2Cl)CC1	130.8	118.1	.	.	46	152.3*[activator]	130.8*	0.0	80.8	70.2*	77.9	78.8	76.7
O=C(COc1ccc(S(=O)(=O)Nc2ccccc2)cc1)N1CCOCC1	93.7	94.5	85.7	11	45	92.5	.	.	.	.	.	.	.
O=c1[nH]c(SCc2cccc(F)c2)nc2c1CCCC2	105.7	105.1	109.3	4	27	103.3	.	.	.	.	.	.	.
COc1ccc(C)c2sc(NC(=O)C3=COCCO3)nc12	132.4	84.2	108.8	175*	25	312.9*[activator]	132.4*	.	.	.	.	.	.
O=C(NCc1ccc2c(c1)OCO2)NC12CC3CC(CC(C3)C1)C2	136.4	149.1*[activator]	162.1	21	15	137.4	136.4*	-0.3	91.8	89.1	88.3	81.7	222.5*[activator]
Cc1cccc(OCC(=O)N2CCOCC2)c1	159.6*[activator]	96.6	123.4	277*	11	270.8*[activator]	.	-0.4	100.7	95.3	102.6	101.2	101.3
COc1ccc(NC(=O)Cn2cnc3sc(C)c(S(=O)(=O)N4CCN(C)CC4)c3c2=O)cc1OC	109.0	103.6	106.9	12	15	108.2	.	.	.	.	.	.	.
CC(C)(C)n1nc2c(c1NC(=O)Cc1ccccc1)CS(=O)(=O)C2	77.5	93.8	57.9	15	18	93.2	.	.	.	.	.	.	.
CCOC(=O)CN(C(=O)CSc1nnc2c(n1)[nH]c1ccccc12)c1ccccc1	102.4	101.1	97.0	3	22	97.7	.	.	.	.	.	.	.
